Compound activity (PubChem BioAssay)
In the library only some 12% were active in any assay of this set; here they are far more common.
JMJD2A Tudor inh = blocks the human JMJD2A Tudor domain; O75164; AlphaScreen JMJD2A-Tudor / H3K4me3 peptide binding; Potency, µM (highest dose often 114 µM), actives largely listed as inhibitors; 390,000 compounds, 4.4% hits; AID 504339; also: nearly all actives have a fitted effect of over 50% in size
G9a block = G9a (human) methyltransferase inhibition | Q96KQ7 | G9a H3K9 monomethylation, AlphaScreen, 2 h | Potency, µM (highest dose often 102 µM), hits mostly inhibitors | 350,000 compounds, 8.8% hits | AID 504332; also: nearly all actives have a fitted effect of over 75% in size
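Signal arises when biotinylated H3K9 peptide, once monomethylated, bridges streptavidin donor and antibody-captured acceptor beads. Enzyme at 20 nM was preincubated 15 min with test compounds; peptide 500 nM and SAM 20 uM then reacted for 2 h.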
L3MBTL1 inh = blocks human L3MBTL1; Q9Y468; AlphaScreen L3MBTL1–H3K9me1 peptide binding; Potency, µM (series often up to 57.1 µM), most hits filed as inhibitors; 230,000 compounds, 0.66% hits; AID 485360; also: nearly all actives have a fitted effect of over 60% in size
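AlphaScreen assay: L3MBTL1 (50 nM final) was preincubated 30 min at room temperature with biotinylated H3(1-15)K9me1 peptide (75 nM final), then 30 min with library compounds; streptavidin donor and nickel chelate acceptor beads (10 ug/mL final) added, 30 min dark.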
HP1b binding inh = blocks HP1-beta chromodomain binding to methylated histone tails; P83916; AlphaScreen HP1-beta / biotin-H3K9me3 peptide binding; Potency, µM (top dose mostly 114 µM), hits mostly inhibitors; 390,000 compounds, 0.56% hits; also: nearly all actives have a fitted effect of over 70% in size
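HP1-beta protein (50 nM final) preincubated 30 min at room temperature with biotinylated H3(1-18)K9me3 peptide (50 nM) in PBS pH 7.4, 0.01% Tween-20, then compound added for 30 min. AlphaScreen streptavidin donor/nickel chelate acceptor beads (10 ug/mL final), 30 min dark, luminescence read.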
BAZ2B block = inhibitors of human BAZ2B bromodomain; AlphaScreen BAZ2B-H3K14Ac peptide displacement; AID 504333; 360,000 compounds, 4.4% hits; Potency, µM (doses to about 114 µM), usual class: inhibitors; also: nearly all actives have a fitted effect of over 60% in size
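AlphaScreen displacement of biotin-H3(5-23)K14Ac peptide (50 nM final) from BAZ2B (50 nM final) in PBS pH 7.4, 0.01% Tween-20; complex preformed 30 min RT, then compounds (top 110 uM) 30 min RT, beads 20 min dark.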
Sfp inh = blocks B. subtilis Sfp PPTase activity. Biochemical Sfp PPTase activity, qHTS. Potency, µM, usual class: inhibitors. 310,000 compounds, 3.5% hits. AID 1490;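 also: the enzyme is Sfp with the accession as filed and its product quenches rhodamine fluorescence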
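Compounds were incubated with enzyme (final 15 nM) for 15 min at room temperature before substrate addition started the reaction. Fluorescence at 525 nm excitation, 598 nm emission was recorded immediately and after 30 minutes.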
Sfp inh conf = confirmation of Bacillus subtilis Sfp PPTase inhibitors; 380 compounds, 79% hits; shares compounds with Sfp inh; Sfp PPTase enzymatic assay, qHTS titration; AID 2701; Potency, µM (highest dose often 114 µM), hits mostly inhibitors
Sfp gel assay = Inhibits B. subtilis Sfp phosphopantetheinylation. shares compounds with Sfp inh. purified Sfp, gel-based phosphopantetheinylation read-out. Potency, µM, hits mostly inhibitors. 210 compounds, 20% hits. AID 2707;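 active = potency below 100 µM; inconclusive = dose-dependent response but potency above 100 µM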;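 also: potency is an IC50 for inhibitors of Sfp transfer activity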
Numbers stand for hits; ! = repeats disagree; [ ] = another dose, or the depositor's remark. Unless noted, calls follow the shape of the dose curve; as a rule, active = well fitted curve in the direction sought with a large enough effect; inconclusive = small, poorly fitted or top-dose-only effect, or another doubt; inactive = no such curve, though single readings can be large; an effect the other way counts as inactive or inconclusive.

How did Cc1cccc(NC(=O)CSc2nc3ccccc3nc2N2CCCCC2)c1C do in these assays?
JMJD2A Tudor inh: inactive; G9a block: inactive; HP1b binding inh: inactive; BAZ2B block: inactive

How did CCOC(=O)c1c(-c2ccc(OC)cc2)csc1NC(=O)C1CCCO1 (stereo not given) do in these assays?
JMJD2A Tudor inh: inactive; G9a block: 12.6µM; L3MBTL1 inh: inactive; HP1b binding inh: inactive; BAZ2B block: inactive; Sfp inh: 15.8µM; Sfp inh conf: 33.2µM

What do the screens show for `CC(=O)C(=O)O`?
Sfp inh: inactive

What do the screens show for `c1csc(-c2nc3ccccc3s2)c1`?
JMJD2A Tudor inh: inactive; G9a block: 20µM; L3MBTL1 inh: inactive; HP1b binding inh: inactive; BAZ2B block: inactive; Sfp inh: 35µM; Sfp inh conf: 47µM; Sfp gel assay: inconclusive

What do the screens show for `Cc1ccc(N2CC(NC(=O)c3ccc(S(=O)(=O)N4CCOCC4)cc3)CC2=O)cc1` (stereo not given)?
JMJD2A Tudor inh: inactive; G9a block: inactive; HP1b binding inh: inactive; BAZ2B block: inactive

Results for CCOc1ccccc1CNc1ccc(O)cc1 ?
JMJD2A Tudor inh: 56µM; G9a block: inactive; L3MBTL1 inh: inconclusive; HP1b binding inh: inconclusive; BAZ2B block: 35µM; Sfp inh: 10µM; Sfp inh conf: 11µM; Sfp gel assay: inactive

What do the screens show for `COc1cccc(NC(=O)CSC2=C(C#N)C(c3ccco3)C3=C(CCCC3=O)N2)c1` (stereo not given)?
JMJD2A Tudor inh: inactive; G9a block: inconclusive; HP1b binding inh: inactive; BAZ2B block: inconclusive; Sfp inh: 7.9µM; Sfp inh conf: 47µM; Sfp gel assay: inactive

How did Cc1ccc(-c2nc3ccccc3c(=O)n2-c2c(C)n(C)n(-c3ccccc3)c2=O)cc1 do in these assays?
JMJD2A Tudor inh: inactive; L3MBTL1 inh: inactive; HP1b binding inh: inactive; BAZ2B block: inactive; Sfp inh: inactive

Results for c1ccc(CSc2nnc(-c3ccco3)n2Cc2ccco2)cc1 ?
JMJD2A Tudor inh: inactive; G9a block: 50µM; L3MBTL1 inh: inactive; HP1b binding inh: inactive; BAZ2B block: inconclusive; Sfp inh: 4µM; Sfp inh conf: 33µM

How did CCn1cc2nc(SCc3cccc(C(F)(F)F)c3)n(Cc3ccc(Cl)cc3)c(=O)c2n1 do in these assays?
JMJD2A Tudor inh: inactive; G9a block: inactive; HP1b binding inh: inactive; BAZ2B block: inactive

Results for O=C(CSc1nnc(-c2ccncc2)n1Cc1ccco1)OC1CCCCC1 ?
JMJD2A Tudor inh: inactive; G9a block: inactive[12.7 µM]; HP1b binding inh: inactive; BAZ2B block: inactive; Sfp inh: 14.1µM; Sfp inh conf: 52.7µM; Sfp gel assay: inactive

Results for OC(C#Cc1ccccn1)c1cccs1 (stereo not given) ?
JMJD2A Tudor inh: 44.7µM; G9a block: inactive[12.7 µM]; L3MBTL1 inh: inconclusive; HP1b binding inh: inconclusive; BAZ2B block: 7.08µM; Sfp inh: 17.8µM; Sfp inh conf: 46.9µM; Sfp gel assay: inactive

How did CCOC(=O)NNc1nncc2ccccc12 do in these assays?
JMJD2A Tudor inh: inactive; G9a block: inactive[2.33 µM]; L3MBTL1 inh: inactive; HP1b binding inh: inactive; BAZ2B block: inactive; Sfp inh: 35µM!; Sfp inh conf: inactive; Sfp gel assay: inconclusive

What do the screens show for `CC(C)[C@H](NC(=O)OC(C)(C)C)c1nnc(S(=O)(=O)Cc2c(F)cccc2Cl)o1`?
JMJD2A Tudor inh: inactive; G9a block: inconclusive; HP1b binding inh: inactive; BAZ2B block: inactive; Sfp inh: 14µM; Sfp inh conf: 30µM; Sfp gel assay: inconclusive

What do the screens show for `Cc1ccccc1NC(=O)CSc1nnc(-c2ccco2)c(-c2ccco2)n1`?
JMJD2A Tudor inh: 50.1µM; G9a block: 12.6µM; L3MBTL1 inh: inactive; HP1b binding inh: 15.8µM; BAZ2B block: 25.1µM; Sfp inh: 10µM; Sfp inh conf: 6.63µM

What do the screens show for `CCCCC/C=C\C/C=C\C/C=C\CCCCC(N)=O`?
Sfp inh: inactive

Results for Cn1cc(-c2cc3n(n2)CCC(=O)N3CCCC(=O)Nc2ccc(F)cc2F)c2ccccc21 ?
JMJD2A Tudor inh: inactive; G9a block: inactive; HP1b binding inh: inactive; BAZ2B block: inactive

How did Cc1cccc(Nc2ccc([N+](=O)[O-])cn2)c1 do in these assays?
JMJD2A Tudor inh: inactive; L3MBTL1 inh: inactive; HP1b binding inh: inactive; BAZ2B block: inactive; Sfp inh: inactive

How did C[C@@H](NCCCc1cccc(C(F)(F)F)c1)c1cccc2ccccc12 do in these assays?
G9a block: inconclusive; Sfp inh: 79µM; Sfp inh conf: 24µM

What do the screens show for `Cc1cc(C(=O)Nc2cnc3ccccc3c2)ccc1[N+](=O)[O-]`?
JMJD2A Tudor inh: inactive; G9a block: inactive; L3MBTL1 inh: inactive; HP1b binding inh: inactive; BAZ2B block: inactive; Sfp inh: inactive

How did O=C(CSc1nc2c(c(=O)[nH]1)CCC2)Nc1ccccc1C(F)(F)F do in these assays?
JMJD2A Tudor inh: inactive; G9a block: inactive; HP1b binding inh: inactive; BAZ2B block: inactive

How did Cc1ccc(NC(=S)N2CCC(c3ccc(C)cc3)C2)cc1 (stereo not given) do in these assays?
JMJD2A Tudor inh: inactive; G9a block: 10µM; HP1b binding inh: inactive; BAZ2B block: inactive; Sfp inh: 32µM; Sfp inh conf: 37µM; Sfp gel assay: inconclusive

How did Fc1cccc(F)c1CN1CCN(c2ncccn2)CC1 do in these assays?
JMJD2A Tudor inh: inconclusive; G9a block: inactive; L3MBTL1 inh: inactive; HP1b binding inh: inactive; BAZ2B block: inactive; Sfp inh: inactive

Results for C[N+](C)(C)CC[N+]1(C)Cc2c(Cl)c(Cl)c(Cl)c(Cl)c2C1 ?
G9a block: inactive; Sfp inh: inactive

How did CN(C)CCCN1c2ccccc2CCc2ccc(Cl)cc21 do in these assays?
JMJD2A Tudor inh: inactive; G9a block: inactive[21.5 µM]; L3MBTL1 inh: inactive; HP1b binding inh: inactive; BAZ2B block: inconclusive; Sfp inh: 56µM!; Sfp inh conf: inconclusive; Sfp gel assay: inactive

How did Cc1ccccc1Nc1nnc(SCC(=O)Nc2ncc(C(F)(F)F)cc2Cl)s1 do in these assays?
JMJD2A Tudor inh: inactive; G9a block: inactive; L3MBTL1 inh: inactive; HP1b binding inh: inactive; BAZ2B block: inactive; Sfp inh: inactive

Results for CC(C)c1ccc(NC(=O)c2cn(C3CCCC3)c(=O)c3c2c2ccccc2n3C)cc1 ?
JMJD2A Tudor inh: inactive; G9a block: inactive; HP1b binding inh: inactive; BAZ2B block: inactive
